In PubChem BioAssay AID1159580 (chemical genetic matrix, 2015):
About 2,000 (36%) of roughly 5,500 compounds were called active. Another 18% or so got no clear call; they are omitted. No stated cut-off is given here; in the data, active means normalized growth mostly below about 0.91 (no sharp cut-off); inconclusive means no clear call, values can overlap the other calls; inactive means mostly above about 0.92. Some of the results follow.

Test: chemical genetic growth profiling, strain panel (AID 1159580);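 further: tested at 20 µM; growth read once vehicle control cultures reached saturation at 30 °C; 1 = growth at the plate median or of vehicle wells; lower values mean less growth of the strain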
Conditions: growth OD

Measured: normalized growth

NCC(N)C(=O)c1ccccc1 (stereo not drawn)
inactive: S. cerevisiae deletion strains, locus YJR043C, strain POL32, active compounds read low 1.01 | S. cerevisiae deletion strains, locus YJR066W, strain TOR1, active compounds read low 0.969 | S. cerevisiae deletion strains, locus YKL009W, strain mrt4, active compounds read low 1.1 | S. cerevisiae deletion strains, locus YKL068W, active compounds read low 1.03 | S. cerevisiae deletion strains, locus YKL085W, strain MDH1 (second series), active compounds read low 1.02 | S. cerevisiae deletion strains, locus YKL085W, strain MDH1, active compounds read low 1.02 | S. cerevisiae deletion strains, locus YKL160W, strain elf1, active compounds read low 1.02 | S. cerevisiae deletion strains, locus YKL190W, strain CNB1, active compounds read low 1.01 | S. cerevisiae deletion strains, locus YKR001C, strain vps1, active compounds read low 0.979 | S. cerevisiae deletion strains, locus YKR026C, strain gcn3, active compounds read low 1.02 | S. cerevisiae deletion strains, locus YKR091W, strain srl3, active compounds read low 1.02 | S. cerevisiae deletion strains, locus YLL001W, strain dnm1, active compounds read low 1.02 | S. cerevisiae deletion strains, locus YLL026W, active compounds read low 1.03 | S. cerevisiae deletion strains, locus YLL041C, strain sdh2, active compounds read low 1.02 | S. cerevisiae deletion strains, locus YLR027C, strain aat2, active compounds read low 1.03 | S. cerevisiae deletion strains, locus YLR039C, strain RIC1, active compounds read low 1.04 | S. cerevisiae deletion strains, locus YLR058C, strain SHM2, active compounds read low 1.01 | S. cerevisiae deletion strains, locus YLR102C, strain apc9, active compounds read low 0.992 | S. cerevisiae deletion strains, locus YLR113W, strain HOG1, active compounds read low 0.949 | S. cerevisiae deletion strains, locus YLR221C, strain rsa3, active compounds read low 1.04 | S. cerevisiae deletion strains, locus YLR258W, strain gsy2, active compounds read low 1 | S. cerevisiae deletion strains, locus YLR262C, strain YPT6 (second series), active compounds read low 1.03 | S. cerevisiae deletion strains, locus YLR262C, strain YPT6, active compounds read low 1.06 | S. cerevisiae deletion strains, locus YLR268W, strain sec22, active compounds read low 0.991 | S. cerevisiae deletion strains, locus YLR320W, strain mms22, active compounds read low 1.04 | S. cerevisiae deletion strains, locus YLR330W, strain CHS5, active compounds read low 1.04 | S. cerevisiae deletion strains, locus YLR342W, strain FKS1 (second series), active compounds read low 0.985 | S. cerevisiae deletion strains, locus YLR342W, strain FKS1, active compounds read low 1.01 | S. cerevisiae deletion strains, locus YLR357W, strain rsc2, active compounds read low 1.03 | S. cerevisiae deletion strains, locus YLR370C, strain arc18, active compounds read low 1.05 | S. cerevisiae deletion strains, locus YLR371W, strain rom2, active compounds read low 1 | S. cerevisiae deletion strains, locus YLR384C, strain iki3, active compounds read low 1.03 | S. cerevisiae deletion strains, locus YLR418C, strain cdc73, active compounds read low 0.987 | S. cerevisiae deletion strains, locus YML016C, strain PPZ1, active compounds read low 1 | S. cerevisiae deletion strains, locus YML032C, strain rad52, active compounds read low 1.01 | S. cerevisiae deletion strains, locus YML120C, strain ndi1, active compounds read low 1 | S. cerevisiae deletion strains, locus YML124C, strain tub3, active compounds read low 1.01 | S. cerevisiae deletion strains, locus YMR058W, strain fet3, active compounds read low 1.05 | S. cerevisiae deletion strains, locus YMR078C, strain ctf18, active compounds read low 1.01 | S. cerevisiae deletion strains, locus YMR125W, strain sto1, active compounds read low 1.01 | S. cerevisiae deletion strains, locus YMR129W, active compounds read low 1.04 | S. cerevisiae deletion strains, locus YMR205C, strain PFK2, active compounds read low 1.06 | S. cerevisiae deletion strains, locus YMR223W, strain ubp8, active compounds read low 1.04 | S. cerevisiae deletion strains, locus YMR231W, strain pep5, active compounds read low 1.03 | S. cerevisiae deletion strains, locus YMR307W, strain GAS1, active compounds read low 0.964 | S. cerevisiae deletion strains, locus YNL067W, strain RPL9B, active compounds read low 1 | S. cerevisiae deletion strains, locus YNL071W, strain lat1, active compounds read low 1.02 | S. cerevisiae deletion strains, locus YNL153C, strain GIM3, active compounds read low 1.01 | S. cerevisiae deletion strains, locus YNL183C, strain NPR1, active compounds read low 0.901 | S. cerevisiae deletion strains, locus YNL209W, strain ssb2, active compounds read low 1.03 | S. cerevisiae deletion strains, locus YNL233W, strain BNI4, active compounds read low 1.02 | S. cerevisiae deletion strains, locus YNL248C, strain rpa49, active compounds read low 1.03 | S. cerevisiae deletion strains, locus YNL250W, strain rad50, active compounds read low 1.02 | S. cerevisiae deletion strains, locus YNL271C, strain bni1, active compounds read low 1.01 | S. cerevisiae deletion strains, locus YNL298W, strain CLA4, active compounds read low 1.01 | S. cerevisiae deletion strains, locus YNL307C, strain MCK1, active compounds read low 0.996 | S. cerevisiae deletion strains, locus YNL322C, strain KRE1 (second series), active compounds read low 1.01 | S. cerevisiae deletion strains, locus YNL322C, strain KRE1, active compounds read low 1.01 | S. cerevisiae deletion strains, locus YNR049C, strain mso1, active compounds read low 1.03 | S. cerevisiae deletion strains, locus YNR052C, strain pop2, active compounds read low 0.994 | S. cerevisiae deletion strains, locus YOL012C, strain htz1 1.74 | S. cerevisiae deletion strains, locus YOL147C, strain pex11, active compounds read low 0.993 | S. cerevisiae deletion strains, locus YOR001W, strain rrp6, active compounds read low 1.04 | S. cerevisiae deletion strains, locus YOR061W, strain CKA2, active compounds read low 1.01 | S. cerevisiae deletion strains, locus YOR069W, strain VPS5, active compounds read low 1.01 | S. cerevisiae deletion strains, locus YOR070C, strain gyp1, active compounds read low 1.04 | S. cerevisiae deletion strains, locus YOR080W, strain dia2, active compounds read low 1.05 | S. cerevisiae deletion strains, locus YOR083W, strain WHI5, active compounds read low 1.02 | S. cerevisiae deletion strains, locus YOR106W, strain vam3, active compounds read low 1.02 | S. cerevisiae deletion strains, locus YOR136W, strain idh2, active compounds read low 1.01 | S. cerevisiae deletion strains, locus YOR144C, strain elg1, active compounds read low 0.996 | S. cerevisiae deletion strains, locus YOR184W, strain ser1, active compounds read low 0.994 | S. cerevisiae deletion strains, locus YOR231W, strain MKK1, active compounds read low 0.962 | S. cerevisiae deletion strains, locus YOR265W, strain rbl2, active compounds read low 1.05 | S. cerevisiae deletion strains, locus YOR270C, strain vph1, active compounds read low 1.11 | S. cerevisiae deletion strains, locus YOR290C, strain snf2, active compounds read low 1 | S. cerevisiae deletion strains, locus YOR316C, strain cot1, active compounds read low 0.993 | S. cerevisiae deletion strains, locus YPL051W, strain arl3, active compounds read low 1.04 | S. cerevisiae deletion strains, locus YPL078C, strain atp4, active compounds read low 1.02 | S. cerevisiae deletion strains, locus YPL106C, strain sse1, active compounds read low 1.01 | S. cerevisiae deletion strains, locus YPL240C, strain hsp82, active compounds read low 1.02 | S. cerevisiae deletion strains, locus YPL256C, strain CLN2, active compounds read low 0.96 | S. cerevisiae deletion strains, locus YPR119W, strain clb2, active compounds read low 0.999 | S. cerevisiae deletion strains, locus YPR141C, strain kar3, active compounds read low 1.01 | S. cerevisiae deletion strains, locus YPR163C, strain tif3, active compounds read low 0.995 | S. cerevisiae deletion strains, locus YPR167C, strain met16, active compounds read low 1.01 | S. cerevisiae deletion strains, strain wtn01, active compounds read low 0.999 | S. cerevisiae strains, strain wild type, active compounds read low 1.02
